The values below come from ChEMBL document CHEMBL2218924, “A broad activity screen in support of a chemogenomic map for kinase signalling research and drug discovery” (Biochem J, 2013).

Experiment [1] deals with T1, Casein kinase II (Homo sapiens) (UniProt P67870+P68400+P19784). The following applies: at 1 µM.
The target in experiment [2] is T1, Casein kinase II (Homo sapiens). The following applies: at 10 µM.
The target of experiment [3] is Casein kinase II subunit alpha' (Homo sapiens) (UniProt P19784). The following applies: at 10 µM.
Chain of Casein kinase II subunit alpha' (Homo sapiens) (P19784 whole entry, looked up): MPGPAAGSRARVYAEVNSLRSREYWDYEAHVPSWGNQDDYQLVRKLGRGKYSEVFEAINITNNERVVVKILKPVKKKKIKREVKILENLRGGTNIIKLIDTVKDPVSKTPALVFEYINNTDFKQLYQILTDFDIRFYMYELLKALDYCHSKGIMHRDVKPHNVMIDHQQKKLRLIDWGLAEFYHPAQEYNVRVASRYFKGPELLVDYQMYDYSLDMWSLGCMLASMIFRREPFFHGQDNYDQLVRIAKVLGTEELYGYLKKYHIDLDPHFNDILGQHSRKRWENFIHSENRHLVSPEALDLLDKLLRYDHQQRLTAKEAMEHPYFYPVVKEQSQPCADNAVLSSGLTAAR
For experiment [4], the target named is Dual specificity protein kinase CLK2 (Homo sapiens) (UniProt P49760). The following applies: at 1 µM.
Chain of Dual specificity protein kinase CLK2 (Homo sapiens) (P49760 whole entry, looked up): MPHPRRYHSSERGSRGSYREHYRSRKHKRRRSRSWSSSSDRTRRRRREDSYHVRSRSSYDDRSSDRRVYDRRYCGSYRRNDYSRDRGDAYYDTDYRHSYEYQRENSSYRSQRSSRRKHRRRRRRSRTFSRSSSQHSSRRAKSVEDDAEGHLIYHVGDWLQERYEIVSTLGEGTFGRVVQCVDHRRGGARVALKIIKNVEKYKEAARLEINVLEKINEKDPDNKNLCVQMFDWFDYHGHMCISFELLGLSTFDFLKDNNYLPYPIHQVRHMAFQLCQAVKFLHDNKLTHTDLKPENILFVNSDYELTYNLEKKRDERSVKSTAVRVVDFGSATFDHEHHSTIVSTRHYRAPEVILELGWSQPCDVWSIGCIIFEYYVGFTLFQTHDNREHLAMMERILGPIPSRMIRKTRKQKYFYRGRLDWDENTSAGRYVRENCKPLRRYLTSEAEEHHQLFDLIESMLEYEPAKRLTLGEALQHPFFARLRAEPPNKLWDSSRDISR
Experiment [5] shares this target. The following applies: at 10 µM.
For experiment [6], the target named is Dual specificity protein kinase CLK3 (Homo sapiens) (UniProt P49761). The following applies: at 1 µM.
Chain of Dual specificity protein kinase CLK3 (Homo sapiens) (P49761 whole entry, looked up): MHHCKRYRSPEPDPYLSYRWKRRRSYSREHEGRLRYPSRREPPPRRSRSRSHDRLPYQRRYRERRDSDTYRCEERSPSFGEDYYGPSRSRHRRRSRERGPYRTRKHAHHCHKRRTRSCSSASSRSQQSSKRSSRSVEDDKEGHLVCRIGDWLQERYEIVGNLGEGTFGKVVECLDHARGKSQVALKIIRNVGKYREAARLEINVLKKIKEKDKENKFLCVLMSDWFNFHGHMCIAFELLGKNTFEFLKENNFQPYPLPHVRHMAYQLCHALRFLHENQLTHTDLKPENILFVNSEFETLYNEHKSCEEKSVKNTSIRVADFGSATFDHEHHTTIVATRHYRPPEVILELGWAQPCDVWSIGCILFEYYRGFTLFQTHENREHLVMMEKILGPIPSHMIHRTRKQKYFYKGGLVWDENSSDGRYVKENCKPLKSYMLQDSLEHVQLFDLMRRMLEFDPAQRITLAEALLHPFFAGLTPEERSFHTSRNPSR
Experiment [7] has the same target. The following applies: at 10 µM.
Experiment [8] has as its target Calcium/calmodulin-dependent protein kinase type 1 (Homo sapiens) (UniProt Q14012). The following applies: at 1 µM.
Experiment [9] has the same target. The following applies: at 10 µM.
Experiment [10] concerns the target Calcium/calmodulin-dependent protein kinase type II subunit beta (Homo sapiens) (UniProt Q13554). The following applies: at 1 µM.
The target is the same in experiment [11]. The following applies: at 10 µM.
Experiment [12] deals with Calcium/calmodulin-dependent protein kinase type II subunit gamma (Homo sapiens) (UniProt Q13555). The following applies: at 1 µM.
Chain of Calcium/calmodulin-dependent protein kinase type II subunit gamma (Homo sapiens) (Q13555 whole entry): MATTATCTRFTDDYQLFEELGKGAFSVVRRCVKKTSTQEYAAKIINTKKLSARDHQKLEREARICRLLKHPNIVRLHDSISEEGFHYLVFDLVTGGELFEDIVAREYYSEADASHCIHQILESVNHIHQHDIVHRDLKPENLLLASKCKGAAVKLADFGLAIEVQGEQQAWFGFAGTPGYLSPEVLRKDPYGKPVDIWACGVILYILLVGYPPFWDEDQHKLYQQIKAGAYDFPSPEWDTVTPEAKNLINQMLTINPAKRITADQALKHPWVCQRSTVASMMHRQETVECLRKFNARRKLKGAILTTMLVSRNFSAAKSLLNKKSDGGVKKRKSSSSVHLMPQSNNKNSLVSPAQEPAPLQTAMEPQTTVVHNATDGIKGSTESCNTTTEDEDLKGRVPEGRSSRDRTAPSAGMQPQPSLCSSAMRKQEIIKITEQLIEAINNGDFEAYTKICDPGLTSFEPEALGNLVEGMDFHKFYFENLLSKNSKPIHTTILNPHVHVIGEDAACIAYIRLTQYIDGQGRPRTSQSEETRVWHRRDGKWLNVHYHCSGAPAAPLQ
Experiment [13] shares this target. The following applies: at 10 µM.
Experiment [14] concerns the target Calcium/calmodulin-dependent protein kinase type II subunit delta (Homo sapiens) (UniProt Q13557). The following applies: at 10 µM.
The target of experiment [15] is T2, Calcium/calmodulin-dependent protein kinase type IV (Homo sapiens) (UniProt Q16566).
T2 sequence (whole entry): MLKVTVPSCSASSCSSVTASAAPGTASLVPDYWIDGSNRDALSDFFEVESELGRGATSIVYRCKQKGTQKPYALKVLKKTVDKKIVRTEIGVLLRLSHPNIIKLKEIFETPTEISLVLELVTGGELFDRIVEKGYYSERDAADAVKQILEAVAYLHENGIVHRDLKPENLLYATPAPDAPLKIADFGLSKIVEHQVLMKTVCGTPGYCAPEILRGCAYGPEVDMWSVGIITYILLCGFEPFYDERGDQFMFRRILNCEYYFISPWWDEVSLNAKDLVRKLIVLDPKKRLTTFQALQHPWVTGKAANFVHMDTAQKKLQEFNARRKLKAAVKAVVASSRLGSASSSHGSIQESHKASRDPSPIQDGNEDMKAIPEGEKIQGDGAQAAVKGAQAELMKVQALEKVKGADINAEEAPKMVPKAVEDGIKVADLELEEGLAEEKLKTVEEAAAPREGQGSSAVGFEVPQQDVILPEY
The following applies: at 10 µM.

Experiment [16] has as its target Casein kinase II subunit alpha' (Homo sapiens) (UniProt P19784). The following applies: at 1 µM.
For experiment [17], the target named is Tyrosine-protein kinase CSK (Homo sapiens) (UniProt P41240). The following applies: at 1 µM.
Chain of Tyrosine-protein kinase CSK (Homo sapiens) (P41240 2-450 limits assumed): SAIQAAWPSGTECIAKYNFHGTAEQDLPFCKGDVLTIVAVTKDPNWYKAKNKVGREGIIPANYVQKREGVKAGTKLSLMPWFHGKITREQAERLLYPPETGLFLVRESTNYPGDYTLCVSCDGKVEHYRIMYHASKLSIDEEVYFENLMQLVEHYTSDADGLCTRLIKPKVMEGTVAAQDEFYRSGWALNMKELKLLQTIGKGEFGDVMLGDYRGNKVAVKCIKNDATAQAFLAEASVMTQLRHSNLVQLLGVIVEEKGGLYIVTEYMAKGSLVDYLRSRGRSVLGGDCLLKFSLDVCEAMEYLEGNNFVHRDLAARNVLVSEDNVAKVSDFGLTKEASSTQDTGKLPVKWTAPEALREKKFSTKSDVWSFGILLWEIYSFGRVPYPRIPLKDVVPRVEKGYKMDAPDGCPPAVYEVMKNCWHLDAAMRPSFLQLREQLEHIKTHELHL
Experiment [18] has the same target. The following applies: at 10 µM.
The target of experiment [19] is Calcium/calmodulin-dependent protein kinase type II subunit delta (Homo sapiens) (UniProt Q13557). The following applies: at 1 µM.
Chain of Calcium/calmodulin-dependent protein kinase type II subunit delta (Homo sapiens) (Q13557 whole entry): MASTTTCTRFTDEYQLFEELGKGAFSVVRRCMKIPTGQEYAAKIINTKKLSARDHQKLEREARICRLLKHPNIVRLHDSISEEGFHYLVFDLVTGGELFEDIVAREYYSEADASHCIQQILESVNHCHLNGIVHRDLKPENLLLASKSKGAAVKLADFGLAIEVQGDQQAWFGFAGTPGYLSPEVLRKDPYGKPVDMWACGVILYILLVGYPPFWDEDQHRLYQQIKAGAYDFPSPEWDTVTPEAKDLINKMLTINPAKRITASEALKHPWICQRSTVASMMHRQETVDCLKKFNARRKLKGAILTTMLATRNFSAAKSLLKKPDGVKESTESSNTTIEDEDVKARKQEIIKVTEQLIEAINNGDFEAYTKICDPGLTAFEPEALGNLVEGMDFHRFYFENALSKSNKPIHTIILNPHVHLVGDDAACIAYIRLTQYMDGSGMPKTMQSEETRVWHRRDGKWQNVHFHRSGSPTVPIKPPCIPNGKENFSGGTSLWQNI
Experiment [20] addresses T2, Calcium/calmodulin-dependent protein kinase type IV (Homo sapiens). The following applies: at 1 µM.

Chain of Calcium/calmodulin-dependent protein kinase type II subunit beta (Homo sapiens) (Q13554 whole entry): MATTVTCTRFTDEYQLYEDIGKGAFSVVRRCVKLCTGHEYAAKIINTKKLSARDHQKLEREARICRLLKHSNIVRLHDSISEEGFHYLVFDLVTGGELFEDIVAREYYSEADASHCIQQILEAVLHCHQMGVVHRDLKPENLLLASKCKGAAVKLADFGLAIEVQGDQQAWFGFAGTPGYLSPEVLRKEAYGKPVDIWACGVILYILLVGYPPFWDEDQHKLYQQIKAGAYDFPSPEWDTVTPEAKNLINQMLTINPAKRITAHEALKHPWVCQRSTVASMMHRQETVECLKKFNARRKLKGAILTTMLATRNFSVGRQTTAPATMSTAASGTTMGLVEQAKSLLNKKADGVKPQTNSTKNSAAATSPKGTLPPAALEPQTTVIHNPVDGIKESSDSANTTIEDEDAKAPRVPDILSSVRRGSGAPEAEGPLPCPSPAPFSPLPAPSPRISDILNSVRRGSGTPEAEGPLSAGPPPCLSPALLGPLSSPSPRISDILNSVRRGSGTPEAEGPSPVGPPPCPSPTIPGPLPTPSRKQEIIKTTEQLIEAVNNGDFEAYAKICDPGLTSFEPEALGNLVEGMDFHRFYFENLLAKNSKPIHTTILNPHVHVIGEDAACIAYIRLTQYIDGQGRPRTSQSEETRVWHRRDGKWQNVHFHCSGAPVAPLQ
T1 sequence (P19784 whole entry, looked up): as the sequence (P19784 whole entry, looked up) above
T1 sequence (P67870 whole entry, looked up): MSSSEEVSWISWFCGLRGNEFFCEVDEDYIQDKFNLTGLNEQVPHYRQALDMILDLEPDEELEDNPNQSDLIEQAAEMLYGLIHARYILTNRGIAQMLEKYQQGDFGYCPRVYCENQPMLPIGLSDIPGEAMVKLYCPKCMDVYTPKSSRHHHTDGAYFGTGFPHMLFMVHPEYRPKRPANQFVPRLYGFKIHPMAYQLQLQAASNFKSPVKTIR
T1 sequence (P68400 whole entry, looked up): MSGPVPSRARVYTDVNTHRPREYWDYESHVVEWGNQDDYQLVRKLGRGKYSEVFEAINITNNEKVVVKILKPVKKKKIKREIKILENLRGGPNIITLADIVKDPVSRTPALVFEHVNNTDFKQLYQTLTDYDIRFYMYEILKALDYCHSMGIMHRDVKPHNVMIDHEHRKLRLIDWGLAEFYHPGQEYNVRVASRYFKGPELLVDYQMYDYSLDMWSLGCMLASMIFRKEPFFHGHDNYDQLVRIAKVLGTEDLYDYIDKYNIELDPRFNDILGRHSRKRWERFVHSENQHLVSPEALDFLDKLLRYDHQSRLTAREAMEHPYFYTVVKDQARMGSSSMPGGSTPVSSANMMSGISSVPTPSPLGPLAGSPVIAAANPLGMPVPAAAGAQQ
Chain of Calcium/calmodulin-dependent protein kinase type 1 (Homo sapiens) (Q14012 whole entry, looked up): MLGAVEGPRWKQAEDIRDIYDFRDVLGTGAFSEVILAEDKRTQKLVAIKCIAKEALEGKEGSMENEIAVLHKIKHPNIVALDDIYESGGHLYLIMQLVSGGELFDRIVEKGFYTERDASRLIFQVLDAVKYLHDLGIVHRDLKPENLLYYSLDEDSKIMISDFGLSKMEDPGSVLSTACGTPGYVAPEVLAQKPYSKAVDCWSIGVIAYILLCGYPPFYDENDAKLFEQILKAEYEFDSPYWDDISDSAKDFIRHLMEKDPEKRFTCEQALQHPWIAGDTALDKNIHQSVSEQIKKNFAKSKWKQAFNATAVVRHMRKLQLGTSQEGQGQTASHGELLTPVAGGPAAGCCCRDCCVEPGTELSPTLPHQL

Regarding `c1ccc2c(-c3ccncc3)c[nH]c2c1`, the residual activity (usually the signal under treatment as a percentage of the control signal) in experiment [1] stood at 78%; in [2] it was 95%; in [3], 90%; in [4] it was 112%; in [5], 85%; in [6] it was 87%. Moreover, the residual activity worked out at 108% in experiment [7]; 106% in experiment [8]; 84% in experiment [9]; 47% in [10]; 10% in experiment [11]; 79% in experiment [12]. Besides, the values for the residual activity in experiment [13], in [14] and in [15] were 26%, 30% and 90%, respectively.
With `O=[N+]([O-])c1ccc(-c2nc(-c3ccc(F)cc3)c(-c3ccncc3)[nH]2)cc1`, the residual activity in [1] was determined as 100%; in [2], 108%; in [16], 114%; in experiment [3], 114%; in [4] it was 122%; in [5], 107%. Moreover, the residual activity in experiment [6] turned out to be 89%; in experiment [7], 87%; in experiment [17] it was 108%; in experiment [18], 105%; in experiment [8], 113%; in [9], 81%. Moreover, the residual activity was determined as 102% in experiment [10]; 92% in experiment [11]; 113% in experiment [19]; 99% in experiment [14]; 101% in experiment [20]; 92% in experiment [15].
For `CC(=O)c1ccc(N2CCOCC2)cc1O`, the residual activity in [1] was determined as 81%; in experiment [2], 108%; in experiment [3], 93%; in experiment [5], 101%; in experiment [7], 91%; in experiment [8], 108%. Besides, the residual activity in [9] turned out to be 83%; in experiment [10], 89%; in experiment [11] it was 92%; in [12] it was 103%; in experiment [13], 96%; in experiment [19], 102%. Besides, the residual activity in experiment [14] worked out at 86%; in experiment [20], 97%; in [15], 98%.
Turning to `O=C1Nc2ccc(Br)cc2/C1=C\c1cc2c([nH]1)CCCC2`, the residual activity in experiment [1] is 77%; in experiment [2] it was 117%; in [16], 120%; in [4] it was 106%; in experiment [5], 101%; in [7], 53%. The residual activity in [17] was determined as 118%; in experiment [18], 102%; in [8] it was 105%; in [10], 72%; in experiment [11], 69%; in experiment [12], 20%. Further, the residual activity in [13] worked out at 16%; in experiment [19], 18%; in experiment [14], 20%; in experiment [20] it was 135%.
Take `CCN(CC)C(=O)c1ccc(Nc2nc(OCC3CCCCC3)c3nc[nH]c3n2)cc1`: the residual activity in experiment [16] is 101%; in [3], 75%; in experiment [4] it was 25%; in [5], 6%; in experiment [6], 65%; in [7] it was 20%. The residual activity came out at 44% in experiment [18]; 70% in [8]; 19% in experiment [9]; 98% in experiment [10]; 51% in experiment [11]; 102% in experiment [12]. In addition, the residual activity in experiment [13] amounted to 51%; in [14], 49%; in [20], 82%; in experiment [15], 28%.
For the molecule `C[C@@H](N)[C@H]1CC[C@H](C(=O)Nc2ccncc2)CC1`, the residual activity in experiment [2] is 87%; in experiment [16], 93%; in experiment [4], 97%; in [5], 66%; in experiment [6], 99%; in experiment [7], 90%. Besides, the residual activity in experiment [17] came out at 106%; in experiment [18] it was 93%; in experiment [8], 123%; in experiment [9], 125%; in [12] it was 100%; in experiment [13], 89%. Further, the residual activity in [19] came to 107%; in experiment [14], 92%; in experiment [20], 90%; in experiment [15], 90%.
As to `O=C1Nc2ccccc2/C1=C1/Nc2ccccc2/C1=N\OCCC(O)CO` (centres undefined), the residual activity in [1] was found to be 73%; in [2] it was 22%; in experiment [16] it was 46%; in experiment [3], 3%; in experiment [4], 2%; in experiment [5], 4%. For the same molecule, the residual activity in experiment [6] came out at 58%; in experiment [7], 25%; in [8], 64%; in experiment [9] it was 15%; in [10], 27%; in [11] it was 4%. The residual activity in experiment [12] came out at 6%; in experiment [13] it was 0%; in experiment [19], 6%; in experiment [14], 1%; in experiment [20] it was 15%; in experiment [15] it was 9%.
As for `Nc1nc(Nc2ccc(S(N)(=O)=O)cc2)nn1C(=S)Nc1c(F)cccc1F`, the residual activity in experiment [1] was 100%; in experiment [2] it was 85%; in experiment [16], 95%; in experiment [3], 62%; in experiment [4], -2%; in experiment [5] it was 2%. For the same molecule, the residual activity in experiment [6] is -4%; in experiment [7], -5%; in experiment [18], 99%; in experiment [8] it was 66%; in [9], 17%; in experiment [10] it was 5%. Besides, the residual activity is -1% in experiment [11]; 2% in experiment [12]; 0% in experiment [13]; 0% in [19]; 0% in experiment [14].
Take `CO[C@H]1C[C@@H]2CC[C@@H](C)[C@@](O)(O2)C(=O)C(=O)N2CCCC[C@H]2C(=O)O[C@H]([C@H](C)C[C@@H]2CC[C@@H](O)[C@H](OC)C2)CC(=O)[C@H](C)/C=C(\C)[C@@H](O)[C@@H](OC)C(=O)[C@H](C)C[C@H](C)/C=C/C=C/C=C/1C`: the residual activity in experiment [1] turned out to be 99%; in experiment [2], 98%; in [3], 105%; in [4], 118%; in [5], 137%; in [6], 80%. Also, the residual activity in experiment [7] was 95%; in experiment [17], 112%; in [18] it was 95%; in experiment [8], 108%; in experiment [9], 84%; in experiment [10], 92%. Moreover, the residual activity in [11] was 79%; in [12], 103%; in experiment [13] it was 96%; in experiment [19], 109%; in experiment [14], 99%; in experiment [20] it was 131%. Besides, the residual activity in [15] stood at 119%.
Take `Nc1ccc2ncnc(NCCc3ccc(Oc4ccccc4)cc3)c2c1`: the residual activity in [1] is 100%; in experiment [2], 101%; in experiment [16], 109%; in experiment [3], 100%; in [4], 87%; in experiment [5], 69%. The residual activity in [6] is 94%; in experiment [7], 92%; in [17], 118%; in experiment [18] it was 91%; in experiment [8], 107%; in experiment [9], 87%. For the same molecule, the residual activity in experiment [10] is 72%; in experiment [11], 43%; in [12] it was 24%; in [13], 11%; in [19] it was 31%; in experiment [14], 14%. The values for the residual activity in experiment [20] and in experiment [15] were 108% and 106%, respectively.
For the molecule `CO[C@@H]1[C@H](N(C)C(=O)c2ccccc2)C[C@H]2O[C@]1(C)n1c3ccccc3c3c4c(c5c6ccccc6n2c5c31)C(=O)NC4`, the residual activity amounted to 73% in experiment [1]; 97% in experiment [2]; 117% in experiment [16]; 102% in experiment [3]; 17% in [4]; 9% in experiment [5]. For the same molecule, the residual activity in [7] was found to be 4%; in experiment [17], 82%; in [18], 78%; in experiment [8], 84%; in experiment [9], 29%; in experiment [10], 18%. Besides, the residual activity in experiment [11] was 4%; in experiment [12], 10%; in experiment [13], -1%; in experiment [19], 5%; in experiment [14] it was 1%; in experiment [20], 98%. Also, the residual activity in experiment [15] was determined as 50%.
